# Reference: PMC11062922 (Nature Chemical Biology, 2023)
# Where two headings read alike, the source gives them in different places.
# Legend:
# Parameters in all cases: species or system human, MV4-11 + K-562 + COLO205 + SK-N-BE2 + OVCAR-8
# [1] = test system: AGK; conditions: read-out: apparent Kd; compound concentrations: 100 nM and 1000 nM (sheet 'Samples'), CATDS: 6.7196554082181503E-2; n = 1
# [2] = test system: AKT1; conditions: read-out: apparent Kd, n = 1
# [3] = test system: AKT2; conditions: read-out: apparent Kd, n = 1
# [4] = test system: CDK17; conditions: read-out: apparent Kd; compound concentrations: 100 nM and 1000 nM (sheet 'Samples'), CATDS: 6.2311196568293398E-2; n = 1
# [5] = test system: CLK4; conditions: read-out: apparent Kd; compound concentrations: 100 nM and 1000 nM (sheet 'Samples'), CATDS: 7.8018331182730397E-2; n = 1
# [6] = test system: MAP2K1; conditions: read-out: apparent Kd, n = 1
# [7] = test system: MAP2K2; conditions: read-out: apparent Kd; compound concentrations: 100 nM and 1000 nM (sheet 'Samples'), CATDS: 8.1065909718248605E-2; n = 1
# [8] = test system: MAPKAPK2; conditions: read-out: apparent Kd; compound concentrations: 100 nM and 1000 nM (sheet 'Samples'), CATDS: 7.7313280603985193E-2; n = 1
# [9] = test system: NNT; conditions: read-out: apparent Kd; compound concentrations: 100 nM and 1000 nM (sheet 'Samples'), CATDS: 6.8216764859784895E-2; n = 1
# [10] = test system: NQO1; conditions: read-out: apparent Kd, n = 1
# [11] = test system: PIP4K2C; conditions: read-out: apparent Kd; compound concentrations: 100 nM and 1000 nM (sheet 'Samples'), CATDS: 6.1582136800339998E-2; n = 1
# [12] = test system: PRKAG2; conditions: read-out: apparent Kd; compound concentrations: 100 nM and 1000 nM (sheet 'Samples'), CATDS: 7.1492957845938399E-2; n = 1
# [13] = test system: TNIK; conditions: read-out: apparent Kd; compound concentrations: 100 nM and 1000 nM (sheet 'Samples'), CATDS: 6.4996238797789693E-2; n = 1
# [14] = test system: VDAC3; conditions: read-out: apparent Kd; compound concentrations: 100 nM and 1000 nM (sheet 'Samples'), CATDS: 6.7332646365255294E-2; n = 1
# [15] = test system: AGPS; conditions: read-out: apparent Kd; compound concentrations: 100 nM and 1000 nM (sheet 'Samples'), CATDS: 7.5383402334255403E-2; n = 1
# [16] = test system: CDK9; conditions: read-out: apparent Kd; compound concentrations: 100 nM and 1000 nM (sheet 'Samples'), CATDS: 8.3924043652499697E-2; n = 1
# [17] = test system: CDKL5; conditions: read-out: apparent Kd; compound concentrations: 100 nM and 1000 nM (sheet 'Samples'), CATDS: 0.33786107354204697; n = 1
# [18] = test system: CSNK1A1; conditions: read-out: apparent Kd; compound concentrations: 100 nM and 1000 nM (sheet 'Samples'), CATDS: 8.0672688589635194E-2; n = 1
# [19] = test system: CSNK1D; conditions: read-out: apparent Kd; compound concentrations: 100 nM and 1000 nM (sheet 'Samples'), CATDS: 0.220619974671908; n = 1
# [20] = test system: CSNK1E; conditions: read-out: apparent Kd; compound concentrations: 100 nM and 1000 nM (sheet 'Samples'), CATDS: 0.1850261885326; n = 1
# [21] = test system: RAB14; conditions: read-out: apparent Kd; compound concentrations: 100 nM and 1000 nM (sheet 'Samples'), CATDS: 7.5249376612815694E-2; n = 1
# [22] = test system: RIOK2; conditions: read-out: apparent Kd, n = 1
# [23] = test system: STK26; conditions: read-out: apparent Kd; compound concentrations: 100 nM and 1000 nM (sheet 'Samples'), CATDS: 8.25311561999897E-2; n = 1
# [24] = test system: ADRBK1; conditions: read-out: apparent Kd; compound concentrations: 100 nM and 1000 nM (sheet 'Samples'), CATDS: 7.1088636568514996E-2; n = 1
# [25] = test system: FLT3; conditions: read-out: apparent Kd; compound concentrations: 100 nM and 1000 nM (sheet 'Samples'), CATDS: 0.11498835622255001; n = 1
# [26] = test system: FRK; conditions: read-out: apparent Kd; compound concentrations: 100 nM and 1000 nM (sheet 'Samples'), CATDS: 9.2307505689948E-2; n = 1
# [27] = test system: MAP2K5; conditions: read-out: apparent Kd; compound concentrations: 100 nM and 1000 nM (sheet 'Samples'), CATDS: 0.380124521697633; n = 1
# [28] = test system: PDGFRB; conditions: read-out: apparent Kd; compound concentrations: 100 nM and 1000 nM (sheet 'Samples'), CATDS: 7.8407173450410803E-2; n = 1
# [29] = test system: PRKCZ; conditions: read-out: apparent Kd, n = 1
# [30] = test system: PTK6; conditions: read-out: apparent Kd; compound concentrations: 100 nM and 1000 nM (sheet 'Samples'), CATDS: 7.5013295148623801E-2; n = 1
# [31] = test system: RIPK2; conditions: read-out: apparent Kd; compound concentrations: 100 nM and 1000 nM (sheet 'Samples'), CATDS: 9.6327273582125797E-2; n = 1
# [32] = test system: RIPK3; conditions: read-out: apparent Kd; compound concentrations: 100 nM and 1000 nM (sheet 'Samples'), CATDS: 0.614198823590974; n = 1
# [33] = test system: ZAK; conditions: read-out: apparent Kd; compound concentrations: 100 nM and 1000 nM (sheet 'Samples'), CATDS: 7.8640349215909094E-2; n = 1
# [34] = test system: AKT3; conditions: read-out: apparent Kd; compound concentrations:100 nM and 1000 nM (sheet 'Samples'); n = 1
# [35] = test system: ATM; conditions: read-out: apparent Kd; compound concentrations:100 nM and 1000 nM (sheet 'Samples'); n = 1
# [36] = test system: CAMK4; conditions: read-out: apparent Kd; compound concentrations:100 nM and 1000 nM (sheet 'Samples'); n = 1
# [37] = test system: JAK2; conditions: read-out: apparent Kd; compound concentrations:100 nM and 1000 nM (sheet 'Samples'); n = 1
# [38] = test system: PRKCD; conditions: read-out: apparent Kd; compound concentrations:100 nM and 1000 nM (sheet 'Samples'); n = 1
# [39] = test system: PRKCQ; conditions: read-out: apparent Kd; compound concentrations: 100 nM and 1000 nM (sheet 'Samples'), CATDS: 0.49835750263786499; n = 1
# [40] = test system: TTN; conditions: read-out: apparent Kd; compound concentrations:100 nM and 1000 nM (sheet 'Samples'); n = 1
# [41] = compound concentrations:100 nM and 1000 nM (sheet 'Samples')
compound,measurement,setting,value
Cc1nnc(-c2ccc(C)c(-c3ccc(C(=O)NCc4ccc(Cl)cc4)cc3)c2)o1 [GW708893X],potency estimated from few doses,[1],1820 nM
same,potency estimated from few doses,"[2]; compound concentrations: 100 nM and 1000 nM (sheet 'Samples'), CATDS: 5.9892362604304798E-2",2380 nM
same,potency estimated from few doses,"[3]; compound concentrations: 100 nM and 1000 nM (sheet 'Samples'), CATDS: 8.2030939692010002E-2",1220 nM
same,potency estimated from few doses,[4],2160 nM
same,potency estimated from few doses,[5],1340 nM
same,potency estimated from few doses,"[6]; compound concentrations: 100 nM and 1000 nM (sheet 'Samples'), CATDS: 7.0817886716783296E-2",1630 nM
same,potency estimated from few doses,[7],1250 nM
same,potency estimated from few doses,[8],1370 nM
same,potency estimated from few doses,[9],1760 nM
same,potency estimated from few doses,"[10]; compound concentrations: 100 nM and 1000 nM (sheet 'Samples'), CATDS: 0.112965714749218",726 nM
same,potency estimated from few doses,[11],2220 nM
same,potency estimated from few doses,[12],1590 nM
same,potency estimated from few doses,[13],1960 nM
same,potency estimated from few doses,[14],1810 nM
c1cnn2ncc(-c3ccnc(NCCCN4CCOCC4)n3)c2c1 [GW683109X],potency estimated from few doses,[15],2080 nM
same,potency estimated from few doses,[16],1290 nM
same,potency estimated from few doses,[17],40.1 nM
same,potency estimated from few doses,[18],1530 nM
same,potency estimated from few doses,[19],82.2 nM
same,potency estimated from few doses,[20],118 nM
same,potency estimated from few doses,[21],2100 nM
same,potency estimated from few doses,"[22]; compound concentrations: 100 nM and 1000 nM (sheet 'Samples'), CATDS: 0.19530203573374799",105 nM
same,potency estimated from few doses,[23],1390 nM
CNC(=O)c1ccc2c(c1)ncn2-c1ccc(CC(=O)OC(C)(C)C)cc1 [GSK840],potency estimated from few doses,[24],2020 nM
same,potency estimated from few doses,[25],469 nM
same,potency estimated from few doses,[26],857 nM
same,potency estimated from few doses,[27],12.1 nM
same,potency estimated from few doses,[28],1420 nM
same,potency estimated from few doses,"[29]; compound concentrations: 100 nM and 1000 nM (sheet 'Samples'), CATDS: 7.7148514104913996E-2",1500 nM
same,potency estimated from few doses,[30],1650 nM
same,potency estimated from few doses,[31],759 nM
same,potency estimated from few doses,[32],4.67 nM
same,potency estimated from few doses,[33],1400 nM
NCC1CCC(CNc2nc(NCc3ccccc3OC(F)(F)F)ncc2[N+](=O)[O-])CC1 (stereo not shown) [BIRZ0518XX],potency estimated from few doses,[2]; [41],1960 nM
same,potency estimated from few doses,[3]; [41],1970 nM
same,potency estimated from few doses,[34],1210 nM
same,potency estimated from few doses,[35],249 nM
same,potency estimated from few doses,[36],1110 nM
same,potency estimated from few doses,[37],517 nM
same,potency estimated from few doses,[6]; [41],2280 nM
same,potency estimated from few doses,[10]; [41],1290 nM
same,potency estimated from few doses,[38],648 nM
same,potency estimated from few doses,[39],40.3 nM
same,potency estimated from few doses,[29]; [41],2020 nM
same,potency estimated from few doses,[22]; [41],1910 nM
same,potency estimated from few doses,[40],1030 nM
